8 compounds from PubChem BioAssay can be followed below.

Tumor necrosis factor receptor superfamily member 10B (Homo sapiens), sequence (O14763 whole entry, looked up): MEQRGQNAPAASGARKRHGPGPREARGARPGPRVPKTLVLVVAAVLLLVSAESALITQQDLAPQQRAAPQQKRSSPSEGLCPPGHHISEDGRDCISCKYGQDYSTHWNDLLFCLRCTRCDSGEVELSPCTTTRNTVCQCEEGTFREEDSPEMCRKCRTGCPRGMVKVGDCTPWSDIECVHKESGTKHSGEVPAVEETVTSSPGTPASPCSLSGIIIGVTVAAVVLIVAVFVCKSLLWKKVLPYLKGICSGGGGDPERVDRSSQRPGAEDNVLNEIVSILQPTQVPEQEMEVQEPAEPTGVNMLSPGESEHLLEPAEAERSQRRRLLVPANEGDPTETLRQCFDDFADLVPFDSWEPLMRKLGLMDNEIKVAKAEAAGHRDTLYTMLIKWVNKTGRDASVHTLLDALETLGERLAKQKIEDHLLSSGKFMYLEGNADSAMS

Test system in one experiment: not listed separately
Nature of the experiment: inhibitors of PAF-induced NFkB signaling in CF airway cells, dose response, cell-based, uHTS hits, panel, cytotoxicity readout (AID 624344). The settings on record: CF bronchial epithelial cells, PAF-induced NFkB reporter inhibition, with PAF, run 2; at 79 µM (top of the series) unless noted.
As usually defined, the inhibition is the relative decrease from the control value, in per cent. For the compound `O=C(Nc1ccc(C(=O)N2CCOCC2)cc1)Nc1cccc(C(F)(F)F)c1`, the inhibition is 94.7%.
Same read-out and setting: the result for `CC(=O)Nc1ccc(NC(=O)C(C)OC(=O)c2ccccc2C(=O)c2ccc(Cl)c([N+](=O)[O-])c2)cc1` (stereo not given) reads 98.8%; that for `Cc1cccc(NC(=O)c2nc(S(=O)(=O)Cc3ccccc3)ncc2Cl)c1`, 95.1%.

Another experiment has as its target Tumor necrosis factor receptor superfamily member 10B (Homo sapiens) (UniProt O14763). As to the kind of experiment: caspase-8 TRAIL sensitization, hit retest, confirmation, cell-based, NB7+caspase-8, with/without TRAIL, luminescence panel (AID 651596). The settings on record: NB7 neuroblastoma + caspase-8, TRAIL sensitization, luminescence viability, with TRAIL, mean of runs, at 10 µM, stronger effect = higher value.
Consider `COc1cc(NC(=O)c2[nH]cnc2C(N)=O)cc(C(=O)Nc2cccc(C(F)(F)F)c2)c1`, for which the activity came to 86.1%.
With `Cc1ccc(CS(=O)(=O)c2ncc(Cl)c(C(=O)Nc3nnc(C)s3)n2)cc1`, the activity is 97.2%.
Same read-out and setting: to `CCOC(=O)/C(=C\c1ccc([N+](=O)[O-])cc1)C(=O)c1cc(C(C)=O)c(Nc2ccccc2)s1` belongs 95.3%; to `O=C(CC(O)(C(F)(F)F)C(F)(F)F)Nc1ccc(Cl)c(Cl)c1`, 61.6%; to `COc1ccc(C(CCN(Cc2ccc(OC)c(OC)c2)C(=O)CCl)c2ccccc2)cc1` (stereo not given), 99.7%.
Same read-out and setting: to `Cc1cccc(NC(=O)c2nc(S(=O)(=O)Cc3ccccc3)ncc2Cl)c1` belongs 55.2%.

Test system in another experiment: not listed separately
The description is as above. Conditions: NB7 neuroblastoma + caspase-8, without TRAIL, luminescence viability, without TRAIL, mean of runs, at 10 µM; in the data active = activity above about 50%; inactive = the rest.
In the case of `COc1cc(NC(=O)c2[nH]cnc2C(N)=O)cc(C(=O)Nc2cccc(C(F)(F)F)c2)c1`, the activity stood at 53.4%.
Same read-out and setting: the result for `Cc1ccc(CS(=O)(=O)c2ncc(Cl)c(C(=O)Nc3nnc(C)s3)n2)cc1` reads 97.2%; that for `CCOC(=O)/C(=C\c1ccc([N+](=O)[O-])cc1)C(=O)c1cc(C(C)=O)c(Nc2ccccc2)s1`, 95.6%.
With `O=C(CC(O)(C(F)(F)F)C(F)(F)F)Nc1ccc(Cl)c(Cl)c1`, the activity came out at 63.1%.
As to `COc1ccc(C(CCN(Cc2ccc(OC)c(OC)c2)C(=O)CCl)c2ccccc2)cc1` (stereo not given), the activity came to 99.7%.
Regarding `Cc1cccc(NC(=O)c2nc(S(=O)(=O)Cc3ccccc3)ncc2Cl)c1`, the activity was determined as 98.5%.
